HCMV antiviral – qHTS Assay for inhibitors of the human cytomegalovirus (HCMV); HFF cells, HCMV-luciferase reporter, 72 h; active compounds read low; activity change, negative = inhibition, % at 57.5 µM; hit rate 4.5% among 410,000; AID 1259415, 2018; in the data active means activity change below about -60%; inconclusive means no clear call, values can overlap the other calls; inactive means above about -39%
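Two-dose cell screen: HFF monolayers treated with compounds and infected with luciferase-expressing HCMV at 1 PFU/cell, 72 h at 37C, then lysed for luciferase measurement.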
Pf growth 96h – Primary qHTS for delayed death inhibitors of the malarial parasite plastid, 96 hour incubation; P. falciparum luciferase reporter growth, 96 h; Potency, µM (top dose mostly 28.7 µM), actives largely listed as inhibitors; AID 504834, 2011; hit rate 6.9% among 320,000
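P. falciparum expressing integrated firefly luciferase, in erythrocytes at 2% hematocrit, 0.05% parasitemia, incubated with compounds 96 h at 37 C, 5% CO2. Growth inhibition read as loss of luminescence; two-generation exposure targets delayed-death apicoplast inhibitors.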
HCV inh – qHTS Assay for Inhibitors of Hepatitis C Virus (HCV); Huh7.5.1 HCVcc-Cre infection, luciferase reporter, 44 h; Potency, µM (series often up to 41.8 µM), hits mostly inhibitors; hit rate 3.4% among 340,000
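Whole-lifecycle infectious HCVcc-Cre system; cells 1,000/well, compound then virus (~0.5 moi) added 4 h after plating, 44 h culture. Luciferase read 15 sec following 15 min substrate incubation, room temp.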
Pf growth 48h – Primary qHTS for delayed death inhibitors of the malarial parasite plastid, 48 hour incubation; P. falciparum luciferase growth in erythrocytes, 48 h; hit rate 5.9% among 310,000; Potency, µM (titrated, usually from 28.7 µM), actives largely listed as inhibitors
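Firefly luciferase activity from engineered P. falciparum reports growth; inhibitors lower the luminescent signal. Cultures contained 2% hematocrit erythrocytes at 0.1% final parasitemia.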
Of the large screens only hits and unclear results are named; the others gave an inactive call. Hits are enriched below; roughly 13% of the tested compounds scored in any of these assays. Unless noted, the call rests on the fitted dose curve; in most records, active means well fitted inhibition curve with a large enough effect; inconclusive means small, poorly fitted or top-dose-only effect, or another doubt; inactive means no such curve, though single readings can be large or run the other way.

Cc1ccc(-n2nc(C(=O)N3CCCCC3C)c(=O)n(C)c2=O)cc1 (centres undefined)	none (no result: Pf growth 96h, HCV inh, Pf growth 48h)
COc1ccccc1CNC(=O)COc1ccc(S(=O)(=O)N2CCOCC2)cc1	Pf growth 96h inconclusive, Pf growth 48h inconclusive
O=[N+]([O-])c1ccc(S(=O)(=O)N2CCN(C3CCN(Cc4ccccc4)CC3)CC2)cc1	HCV inh inconclusive, Pf growth 48h inconclusive
Cc1cc(C)c(S(=O)(=O)NCCc2ccncc2)c(C)c1	none
CCOc1ccccc1NC(=O)Cn1c(=O)n(-c2ccc(C)c(C)c2)c(=O)c2oc3ccccc3c21	none (no result: Pf growth 96h, HCV inh, Pf growth 48h)
COc1ccc(CNC(=O)C(c2ccncc2)N(C(=O)Cc2cccs2)c2cccc(C)c2)cc1 (centres undefined)	Pf growth 96h inconclusive, Pf growth 48h inconclusive
CCOC(=O)C1(Cc2cccc(F)c2)CCN(Cc2cnc(C)s2)CC1	Pf growth 96h 2.33µM, Pf growth 48h inconclusive
Cc1ccc([N+](=O)[O-])c(Oc2ncnc3c2oc2ccccc23)c1	none (no result: Pf growth 96h, HCV inh, Pf growth 48h)
CN(C)C(=O)CSc1cccc2cccnc12	HCV inh inconclusive
CCCC[n+]1ccn(C2=C([O-])c3ccccc3C(=O)/C2=N\S(=O)(=O)c2ccc(Cl)cc2)c1	HCMV antiviral -73, Pf growth 96h 3.7µM, HCV inh inconclusive, Pf growth 48h inconclusive
COc1ccc(NS(=O)(=O)c2cc(OC)ccc2NC(=O)c2cc(C)oc2C)cc1	Pf growth 96h inconclusive, HCV inh 4.47µM, Pf growth 48h inconclusive
CC12CN(C(=O)c3ccc([N+](=O)[O-])cc3)CC(C)(CN(C(=O)c3ccc([N+](=O)[O-])cc3)C1)C2=O	none
COc1ccc(/C=N/NC(=O)c2cc(-c3cccn3C)n[nH]2)cc1OC	Pf growth 96h 1.85µM, Pf growth 48h 13.1µM
COc1ccc(NC(=O)Cn2c(SCc3c(F)cccc3Cl)nc3ccncc32)cc1OC	none (no result: Pf growth 96h, HCV inh, Pf growth 48h)
CCc1ccc(S(=O)(=O)/N=C2/C=C(Sc3ncn[nH]3)C(=O)c3ccccc32)cc1	Pf growth 96h 4.15µM, HCV inh 2.82µM, Pf growth 48h 2.94µM (no result: HCMV antiviral)
C[C@@H]1CN([C@@H](C)CO)C(=O)CCCn2nncc2CO[C@H]1CN(C)C(=O)Nc1ccc(N2CCN(C)CC2)cc1	none (no result: Pf growth 96h, HCV inh, Pf growth 48h)
COc1cc2c(cc1OC)CN(C(=O)c1ccc([N+](=O)[O-])o1)CC2	Pf growth 96h 4.15µM, HCV inh inconclusive, Pf growth 48h inconclusive
COC(=O)C1=C(C)N(c2cccc(C)c2)C(=O)/C1=C\c1cccs1	HCMV antiviral -99.3, HCV inh inconclusive, Pf growth 48h inconclusive
CCOc1ccc(-c2nc(CSCC(=O)NCc3ccc(C)cc3)c(C)o2)cc1	HCMV antiviral -68.6 (no result: Pf growth 96h, HCV inh, Pf growth 48h)
COc1ccc(CC(=O)Nc2ccc(-c3noc(-c4cccc(OC)c4)n3)cc2)cc1	none
CCOC(=O)c1c(C)[nH]c(C(=O)N2CCc3cc(OC)c(OC)cc3C2)c1C	Pf growth 96h inconclusive, HCV inh 11.2µM
N#CC1=C(SCC(=O)Nc2ccccc2)NC(=O)CC1c1ccco1 (centres undefined)	none (no result: Pf growth 96h, Pf growth 48h)
COc1ccc2[nH]c(=O)c(CN(C(=O)c3cccc(Cl)c3)c3ccccc3OC)cc2c1	none (no result: Pf growth 96h, HCV inh, Pf growth 48h)
CN1CCN(c2nc(-c3cccnc3)nc3ccccc23)CC1	Pf growth 48h inconclusive
CCc1ccc(NC(=O)C2=C(C)C(=O)OC23CCCCC3)cc1	none (no result: Pf growth 96h, HCV inh, Pf growth 48h)
CCN1CCN(C(c2ccc(C(F)(F)F)cc2)c2ccc3cccnc3c2O)CC1 (centres undefined)	HCMV antiviral -84.8, Pf growth 96h inconclusive, HCV inh 7.08µM (no result: Pf growth 48h)
Cc1ccc(C(=O)N/N=C/c2c(O)ccc3ccccc23)cn1	HCMV antiviral -97.2, HCV inh 4.47µM, Pf growth 48h 3.7µM
COc1ccc(-c2noc(-c3ccccc3C(=O)Nc3cccnc3)n2)cc1	HCV inh 10µM, Pf growth 48h inconclusive
Cc1ccc(N2C(=O)/C(=C/N3CCN(C(=O)c4ccco4)CC3)C(=O)NC2=S)cc1C	HCMV antiviral -101
Nc1cc(=O)n(Cc2ccccc2)c(=O)n1-c1ccc(F)cc1	Pf growth 96h inconclusive
O=C(CN1C(=O)S/C(=C\c2ccccc2F)C1=O)NC1CCS(=O)(=O)C1 (centres undefined)	HCMV antiviral -61.9
CCOC(=O)C1CCN(c2nc3ccccc3nc2C(C#N)C(=O)OC(C)C)CC1 (centres undefined)	Pf growth 48h inconclusive
COc1cc(/C=C2\SC(=O)N(Cc3ccc(F)cc3)C2=O)cc([N+](=O)[O-])c1O	HCMV antiviral -76.0, Pf growth 48h inconclusive
C[N+](C)(CCOc1ccccc1)Cc1ccccc1	none (no result: Pf growth 96h, Pf growth 48h)
Cc1ccc(C(=O)c2cn(CC(=O)Nc3ccc(C(C)C)cc3)c3nc(C)ccc3c2=O)cc1	none (no result: Pf growth 96h, HCV inh, Pf growth 48h)
Cc1ccc(C)c(NC(=O)CCCN2C(=O)COc3ccc(C)cc32)c1	none (no result: Pf growth 96h, HCV inh, Pf growth 48h)
O=C(CNCCC1=CCCCC1)Nc1ccccc1N1CCCCC1	HCV inh inconclusive, Pf growth 48h 13.1µM
CN(CC(=O)Nc1ccc(Cl)c(C(F)(F)F)c1)C(=O)c1cc(-c2ccncc2)nc2ccccc12	Pf growth 96h inconclusive, HCV inh inconclusive, Pf growth 48h 13µM
COC(=O)c1cn(NC(=O)c2cc([N+](=O)[O-])ccc2F)c(=O)c2ccccc12	HCMV antiviral -96.9, HCV inh inconclusive
c1cnc2c(c1)ccc1ncccc12	none
CS(=O)(=O)N(CC(=O)Nc1ccccc1C(=O)N1CCOCC1)c1ccccc1	none
CCNC(=O)C(=O)Nc1ccc([N+](=O)[O-])cc1	Pf growth 96h inconclusive
COc1cc(CC(=O)OCC(=O)c2ccc3c(c2)OCCO3)cc(OC)c1OC	HCMV antiviral -71.3, HCV inh inconclusive (no result: Pf growth 48h)
CC(C)CCCN1CCN=C1N(C)C	HCMV antiviral -74
OCc1ccccc1Cn1ccnc1	none (no result: Pf growth 96h, HCV inh, Pf growth 48h)
COc1ccc(C2=NN(C)C(=NCc3ccccc3)SC2)cc1	HCV inh 7.9µM
CCOC(=O)c1c(C)[nH]c(C=Nc2ccccc2)c1O	Pf growth 96h 9.3µM (no result: HCMV antiviral)
CC(C)C(NC(=O)Cc1ccccc1[N+](=O)[O-])C(C)C	Pf growth 96h 12µM
COC(=O)c1c(NC(=O)c2cccc(N3C(=O)CCC3=O)c2)sc2c1CCN(C(C)=O)C2	Pf growth 96h 9.28µM
O=C(COC(=O)c1cc([N+](=O)[O-])ccc1N1CCOCC1)Nc1ccccc1OC(F)F	HCV inh inconclusive
Cc1nc([N+](=O)[O-])cn1Cc1cccc2ccccc12	Pf growth 48h 10.4µM
N/C(=N\OC(=O)N1CCOCC1)c1ccc(Cl)cc1	Pf growth 96h inconclusive, Pf growth 48h 9.3µM
OCc1cn(Cc2ccc(O)c3ncccc23)cn1	Pf growth 96h 6.6µM, Pf growth 48h 5.2µM (no result: HCMV antiviral, HCV inh)
CCCc1cc(NC(=O)CCl)n(-c2ccccc2)n1	HCMV antiviral inconclusive, Pf growth 96h inconclusive, HCV inh 22.4µM, Pf growth 48h inconclusive
COc1ccc2c(c1)CC(C(=O)Nc1cc(OC)c(OC)c(OC)c1)CO2 (centres undefined)	none (no result: Pf growth 96h, HCV inh, Pf growth 48h)
COc1ccc(/C=C/C(=O)NC(C)CCc2ccccc2)cc1OC (centres undefined)	HCV inh inconclusive, Pf growth 48h inconclusive
